# Test results from the supplement of paper PMC6279402.
# ± gives the standard deviation of the averaged measurements.
# Test system: A549
# Experiment: relative viability (normalised to negative control = 1, bortezomib = 0) (fraction); higher = less cytotoxic
# Details: inflammatory serum-free RHB-A with cytokines + LPS; 5 d + 24 h CellTiter-Blue; compound 30 nM; GSK126 pretreatment: 5 uM GSK126
row,Structure (SMILES),relative viability
1,Cn1c(=O)c(F)c(Nc2ccc(I)cc2F)c2c(=O)n(C[C@@H](O)CO)cnc21,0.156 ± 0.017
2,Cc1cn(-c2cc(NC(=O)c3ccc(C)c(Nc4nccc(-c5cccnc5)n4)c3)cc(C(F)(F)F)c2)cn1 [Nilotinib],1.02 ± 0.13
3,Cc1nc(NC(=O)N2CCC[C@H]2C(N)=O)sc1-c1csc(C(C)(C)C)n1,0.809 ± 0.045
4,C/C=C1\NC(=O)[C@H]2CSSCC/C=C/[C@H](CC(=O)N[C@H](C(C)C)C(=O)N2)OC(=O)[C@H](C(C)C)NC1=O [Depsipeptide],0.00208 ± 0.0052
5,COc1cc2/c(=N/c3ccc(Br)cc3F)nc[nH]c2cc1OCC1CCN(C)CC1 [Vandetanib],0.923 ± 0.1
6,C=CC(=O)Nc1cccc(Sc2nc(Nc3ccc(N4CCN(C)CC4)cc3)ncc2Cl)c1,0.859 ± 0.1
7,N#CC(=C(/N)Sc1ccccc1N)/C(C#N)=C(/N)Sc1ccccc1N,0.835 ± 0.084
8,Oc1ccc(-c2nc(-c3ccc(F)cc3)c(-c3ccncc3)[nH]2)cc1,1.08 ± 0.13
